# High-throughput results: PubChem, The Scripps Research Institute Molecular Screening Center
# Shown are actives, neighbours in structure and some others; about 1.3% of the full set was active somewhere.
# S1P3 antagonist = S1P3 (human) receptor antagonism. Q99500. CHO S1P3 NFAT-BLA reporter, FRET fluorescence, antagonist mode. inhibition, % at 4.98 µM. 170,000 compounds, 0.27% hits. AID 485;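 active = inhibition above the plate cutoff, the mean inhibition of test wells on that plate plus 3 SD, cut at about 28% in these data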;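 note: cells challenged with S1P at its EC80 of 0.8 µM; blue over green emission ratio from cleaved BLA substrate after 4 h stimulation; 0% = S1P-stimulated wells and 100% = unstimulated DMSO-only wells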
# Target sequence (Q99500 whole entry, looked up): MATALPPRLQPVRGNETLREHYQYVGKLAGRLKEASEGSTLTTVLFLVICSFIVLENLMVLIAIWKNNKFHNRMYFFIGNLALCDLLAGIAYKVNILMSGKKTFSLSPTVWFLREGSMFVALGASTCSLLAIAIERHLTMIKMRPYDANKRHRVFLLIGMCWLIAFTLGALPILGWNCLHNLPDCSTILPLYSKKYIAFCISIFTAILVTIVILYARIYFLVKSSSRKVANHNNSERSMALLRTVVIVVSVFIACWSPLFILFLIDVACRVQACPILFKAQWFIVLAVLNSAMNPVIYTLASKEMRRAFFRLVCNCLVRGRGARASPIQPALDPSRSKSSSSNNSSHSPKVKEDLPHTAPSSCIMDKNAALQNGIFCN
# S1P4 antag = human S1P4 receptor antagonism; O95977; S1P4-expressing cells, antagonist mode, reporter read-out; inhibition, % at 4.98 µM; 220,000 compounds, 0.26% hits; AID 1510; in the data active = inhibition above about 29%;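 note: 0% = wells stimulated with agonist and 100% = vehicle wells without agonist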
# GALR2 agonist = agonists of human galanin receptor 2 (GALR2). GALR2-expressing cells, agonist activation read-out. activation, % (concentration not given with the values). 140,000 compounds, 0.48% hits. AID 803; in the data active = activation above about 5%, passing the limit was not always enough;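 note: 0% = vehicle buffer wells and 100% = reference agonist at full effect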
# S1P4 ag = human S1P4 receptor agonism. S1P4-expressing cell line, agonist reporter assay. AID 1509. O95977. 220,000 compounds, 0.35% hits. activation, % at 4.98 µM; in the data active = activation above about 11%;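 note: 0% = DMSO vehicle and 100% = reference agonist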
# GALR2 blocker = antagonists of human galanin receptor 2 (GALR2) | inhibition, % at 4 µM | 140,000 compounds, 0.39% hits | O43603 | AID 828 | GALR2-expressing cells, antagonist mode; in the data active = inhibition above about 27%;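 note: cells stimulated with galanin 1-16 at roughly its EC80; 0% = agonist challenge control and 100% = basal control without agonist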
# S1P4 ag conf = confirmation of human S1P4 receptor agonists | shares compounds with S1P4 ag | S1P4 agonist cell-based reporter assay | activation, % at 4.98 µM | 740 compounds, 7% hits; in the data active = activation above about 12%;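 note: 0% = vehicle and 100% = full reference agonist response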
# S1P1 agonist = counter-screen for S1P4 agonists: agonists of human S1P1. shares compounds with S1P4 ag. S1P1 agonist cell-based assay, activation. activation, % at 4.98 µM. 740 compounds, 4% hits. AID 1563; in the data active = activation above about 21%;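 note: 0% = vehicle wells and 100% = reference agonist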
# * = called active by the depositor; . = no result given.
SMILES,S1P3 antagonist,S1P4 antag,GALR2 agonist,S1P4 ag,GALR2 blocker,S1P4 ag conf,S1P1 agonist
CCCn1c(SCC(=O)NCC2CCCO2)nc2c1c(=O)n(C)c(=O)n2C (stereo not drawn),-3,0,-2,34*,17,-2,-2
Cc1cc(C)nc(/N=C(\N)Nc2cccc([N+](=O)[O-])c2)n1,-5,-11,-1,12*,-6,-1,-1
Cc1ccc2nc3c(cc(C#N)c(=O)n3CCN3CCOCC3)c(=O)n2c1,3,.,.,.,.,.,.
O=C(NCc1ccccc1)N[C@@H](Cc1c[nH]c2ccccc12)C(=O)O,-11,7,1,14*,2,-1,0
O=C(CSc1nnc(NC(=O)Cc2ccccc2)s1)NCc1ccco1,-11,3,.,17*,.,-3,-3
CCOc1cc(C=O)cc(Cl)c1OCC(N)=O,-6,15,.,-2,.,.,.
CC1CCCCN1C(=O)COc1ccccc1F (stereo not drawn),1,-31,.,13*,.,0,0
CCOC(=O)c1cc2c(=O)n3ccccc3nc2n(CCOC)c1=NC(=O)c1ccncc1,.,-14,7.5*,18*,-11,0,-3
CN(c1ccc(C(=O)N2CCOCC2)cc1[N+](=O)[O-])C1CCCCC1,.,-6,-2,0,-8,.,.
CCOC(=O)C1(CC)NC(c2ccc(OC)cc2OC)C2C(=O)N(C)C(=O)C21 (stereo not drawn),3,-2,.,0,.,.,.
CC(C)OC(=O)/C(=C\c1ccccc1)NC(=O)c1ccccc1,1,-7,.,1,.,.,.
O=C(O)c1ccc(Br)cn1,-28,2,.,27*,.,-2,2
Cc1ccc(Cn2nc(C)c(NC(=O)c3cc(-c4ccc5c(c4)OCO5)on3)c2C)cc1,27,4,0,19*,-3,-2,0
O=C(/C=C/c1ccco1)Nc1ccccc1N1CCOCC1,-13,-23,0,20*,-10,-1,-4
Cc1cc(C)c(C(=O)CSc2nnc(C)c(=O)[nH]2)cc1C,-9,-5,.,-1,.,.,.
C(=N\N(c1ccccc1)c1ccccc1)/c1ccc(N2CCOCC2)s1,-8,5,0,1,-1,.,.
CN1CCN(C(=S)Nc2ccc(S(N)(=O)=O)cc2)CC1,8,-10,.,-2,.,.,.
c1ccc(Cn2nnc3c(NCc4ccc5c(c4)OCO5)nc(C4CC4)nc32)cc1,22,-11,-2,3,0,.,.
COc1ccc(C(c2c[nH]c3ccccc23)c2c[nH]c3ccccc23)cc1O,.,-14,-1,2,-6,.,.
O=C(N/N=C/C=C/c1ccc([N+](=O)[O-])cc1)C1COc2ccccc2O1 (stereo not drawn),10,-2,-2,1,5,.,.
CC(=O)Oc1cc2oc(=O)c3c(c2cc1Cl)CCC3,-28,-14,8,15*,-9,1,-5
Cc1nnsc1C(=O)N1CCN(c2ccc(C#N)cn2)CC1,8,4,.,-1,.,.,.
CC(Nc1ccc2c(c1)OCCO2)C(=O)N1c2ccccc2CC1C (stereo not drawn),-3,-8,.,16*,.,29*,-1
Cc1ccc(-n2c(SCC(=O)N3CC(=O)Nc4ccccc43)nc3ccccc3c2=O)cc1,3,2,0,27*,-7,-2,-8
COc1cc(C(F)(F)F)c(C(=O)N(C)Cc2ccc(Cl)c(Cl)c2)cn1,0,2,.,15*,.,-2,-1
COc1ccccc1C1(O)CCN(CC(=O)Nc2nc(-c3ccccc3)cs2)CC1,-5,-15,.,21*,.,-1,4
Cn1c(O)c(N=NC(=S)Nc2ccccc2F)c2cc(S(=O)(=O)N3CCOCC3)ccc21,1,15,.,17*,.,-1,-1
COc1ccc(NS(=O)(=O)c2cccc(-c3nnc4n3CCCCC4)c2)cc1,.,-8,-3,0,16,.,.
COc1ccc(CNC(=O)c2sc3nc4c(c(C(F)(F)F)c3c2N)CCC4)cc1,-3,-16,0,196*,-2,-2,-9
COc1ccc(-n2nnnc2S(=O)(=O)Cc2ccc(C(=O)O)cc2)cc1,-11,-9,-1,-4,11,.,.
